Experimental data published in PubChem BioAssay (NCI).
This is part of a sample that, as a whole, favours compounds with a hit. Of some 83,000 tested, about 20% had one in any assay.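 Growth was measured after 48 h exposure to one concentration of compound in 96-well plates. Values under 10 count as active.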 The source made the active and inactive calls.

Experiments:
Test in all cases: NCI-60 one-dose screen, 48 h (100 = growth as untreated, 0 = no growth, -100 = all killed)
HCT-15 colon = test system: HCT-15 colon
HT29 colon = test system: HT29 colon
SNB-75 CNS = test system: SNB-75 CNS
SNB-19 CNS = test system: SNB-19 CNS
U251 CNS = test system: U251 CNS
SK-MEL-5 melanoma = test system: SK-MEL-5 melanoma
UACC-62 melanoma = test system: UACC-62 melanoma
LOX IMVI melanoma = test system: LOX IMVI melanoma
SK-MEL-2 melanoma = test system: SK-MEL-2 melanoma
EKVX NSCLC = test system: EKVX NSCLC
SN12C renal = test system: SN12C renal
UO-31 renal = test system: UO-31 renal
TK-10 renal = test system: TK-10 renal
ACHN renal = settings: 10 µM unless noted
A498 renal = test system: A498 renal
CCRF-CEM leukemia = test system: CCRF-CEM leukemia
MOLT-4 leukemia = test system: MOLT-4 leukemia
PC-3 prostate = test system: PC-3 prostate
SK-MEL-28 melanoma = test system: SK-MEL-28 melanoma
CAKI-1 renal = settings: 10 µM unless noted

Measured: growth

CCN(Cc1ccccc1)c1ccc(/C=C2\COc3ccccc3C2=O)cc1
inactive: HCT-15 colon; 10 µM 94% | HCT-15 colon; 100 µM 23.6% | HT29 colon; 10 µM 99.7% | SNB-75 CNS; 10 µM 93.2% | SNB-75 CNS; 100 µM 57.6% | SNB-19 CNS; 10 µM 98.9% | SNB-19 CNS; 100 µM 50.4% | U251 CNS; 10 µM 96% | U251 CNS; 100 µM 19.1% | SK-MEL-5 melanoma; 10 µM 102% | UACC-62 melanoma; 10 µM 87% | UACC-62 melanoma; 100 µM 31% | LOX IMVI melanoma; 10 µM 96.3% | LOX IMVI melanoma; 100 µM 37.5% | SK-MEL-2 melanoma; 10 µM 102% | SK-MEL-2 melanoma; 100 µM 21.8% | EKVX NSCLC; 10 µM 102% | EKVX NSCLC; 100 µM 36.9% | SN12C renal; 10 µM 94.5% | SN12C renal; 100 µM 53.2% | UO-31 renal; 10 µM 83.8% | UO-31 renal; 100 µM 18.6% | TK-10 renal; 10 µM 119% | TK-10 renal; 100 µM 53.3% | ACHN renal 101% | A498 renal; 10 µM 91.3% | A498 renal; 100 µM 40.2% | CCRF-CEM leukemia; 10 µM 104% | CCRF-CEM leukemia; 100 µM 15% | MOLT-4 leukemia; 10 µM 78.6% | MOLT-4 leukemia; 100 µM 10.5%
active: HT29 colon; 100 µM 5.56% | SK-MEL-5 melanoma; 100 µM 6.96%

C=C(CNCCc1ccc(O)cc1)[C@@H]1CC[C@]2(CO)CC[C@]3(C)[C@H](CC[C@@H]4[C@@]5(C)CCC(NCCc6ccc(O)cc6)C(C)(C)[C@@H]5CC[C@]43C)[C@@H]12 (stereo not given in full)
active: HCT-15 colon; 10 µM unless noted -86.9% | HT29 colon; 10 µM unless noted -87.7% | SNB-75 CNS; 10 µM unless noted -87.3% | SNB-19 CNS; 10 µM unless noted -85.4% | U251 CNS; 10 µM unless noted -88.4% | PC-3 prostate; 10 µM unless noted -75.6% | SK-MEL-5 melanoma; 10 µM unless noted -93.5% | UACC-62 melanoma; 10 µM unless noted -88% | LOX IMVI melanoma; 10 µM unless noted -86.3% | SK-MEL-28 melanoma; 10 µM unless noted -87.6% | SK-MEL-2 melanoma; 10 µM unless noted -84.2% | EKVX NSCLC; 10 µM unless noted -85.7% | SN12C renal; 10 µM unless noted -85.1% | UO-31 renal; 10 µM unless noted -93.7% | TK-10 renal; 10 µM unless noted -92.6% | ACHN renal -98.9% | CAKI-1 renal -57.7% | A498 renal; 10 µM unless noted -96.6% | CCRF-CEM leukemia; 10 µM unless noted -43.1% | MOLT-4 leukemia; 10 µM unless noted -49.1%

CCCCCCCCn1ccc2cc(NC(=O)CN3CCN(c4nc(C)cc(N5CCCCC5)n4)CC3)ccc21
inactive: HCT-15 colon; 10 µM unless noted 73.2% | HT29 colon; 10 µM unless noted 57.4% | SNB-75 CNS; 10 µM unless noted 87.6% | SNB-19 CNS; 10 µM unless noted 94.3% | U251 CNS; 10 µM unless noted 80.4% | PC-3 prostate; 10 µM unless noted 71.8% | SK-MEL-5 melanoma; 10 µM unless noted 82.1% | UACC-62 melanoma; 10 µM unless noted 81.2% | LOX IMVI melanoma; 10 µM unless noted 103% | SK-MEL-28 melanoma; 10 µM unless noted 94.6% | SK-MEL-2 melanoma; 10 µM unless noted 114% | EKVX NSCLC; 10 µM unless noted 79.4% | SN12C renal; 10 µM unless noted 91.9% | UO-31 renal; 10 µM unless noted 58.4% | TK-10 renal; 10 µM unless noted 98.5% | ACHN renal 91.7% | CAKI-1 renal 86.8% | A498 renal; 10 µM unless noted 104%
active: CCRF-CEM leukemia; 10 µM unless noted -43.6% | MOLT-4 leukemia; 10 µM unless noted 0.667%

CN(Cc1ccccc1)c1nc(Cl)c(C2CC(c3ccc(F)cc3)=NN2C=O)s1 (stereo not given)
inactive: HCT-15 colon; 10 µM unless noted 90.4% | HT29 colon; 10 µM unless noted 95.4% | SNB-75 CNS; 10 µM unless noted 97.3% | SNB-19 CNS; 10 µM unless noted 98.1% | U251 CNS; 10 µM unless noted 97.7% | PC-3 prostate; 10 µM unless noted 83.6% | SK-MEL-5 melanoma; 10 µM unless noted 90.4% | UACC-62 melanoma; 10 µM unless noted 79.2% | LOX IMVI melanoma; 10 µM unless noted 92.8% | SK-MEL-28 melanoma; 10 µM unless noted 106% | SK-MEL-2 melanoma; 10 µM unless noted 116% | EKVX NSCLC; 10 µM unless noted 77.9% | SN12C renal; 10 µM unless noted 103% | UO-31 renal; 10 µM unless noted 76.7% | TK-10 renal; 10 µM unless noted 96.2% | ACHN renal 105% | CAKI-1 renal 83.8% | A498 renal; 10 µM unless noted 100% | CCRF-CEM leukemia; 10 µM unless noted 95.6% | MOLT-4 leukemia; 10 µM unless noted 91.9%

O=C(/C=C/c1cccc(Oc2ccc(Cl)cc2)c1)c1ccccc1
active: HCT-15 colon; 100 µM -72.6% | SNB-75 CNS; 100 µM -94.8% | SNB-19 CNS; 100 µM -77.3% | U251 CNS; 100 µM -100% | PC-3 prostate; 100 µM -72.3% | SK-MEL-5 melanoma; 100 µM -97.3% | LOX IMVI melanoma; 100 µM -99.3% | SK-MEL-28 melanoma; 100 µM -82.2% | SK-MEL-2 melanoma; 100 µM -59.8% | EKVX NSCLC; 100 µM -79.6% | SN12C renal; 100 µM -63.7% | UO-31 renal; 100 µM -99.8% | TK-10 renal; 100 µM -99.2% | A498 renal; 100 µM -95.3% | CCRF-CEM leukemia; 10 µM unless noted -10.5% [100 µM] | MOLT-4 leukemia; 100 µM -2.97%
inactive: HCT-15 colon; 10 µM 80.8% | SNB-75 CNS; 10 µM 82.8% | SNB-19 CNS; 10 µM 90.5% | U251 CNS; 10 µM 76% | PC-3 prostate; 10 µM 84.5% | SK-MEL-5 melanoma; 10 µM 105% | LOX IMVI melanoma; 10 µM 38.2% | SK-MEL-28 melanoma; 10 µM 101% | SK-MEL-2 melanoma; 10 µM 109% | EKVX NSCLC; 10 µM 110% | SN12C renal; 10 µM 111% | UO-31 renal; 10 µM 86.2% | TK-10 renal; 10 µM 105% | ACHN renal 99.3% | A498 renal; 10 µM 99.2% | MOLT-4 leukemia; 10 µM 62.6%

Cc1cnc(C(=O)NNc2nc3sc4c(c3c(=O)[nH]2)C(C)CCC4)cn1 (stereo not given)
inactive: HCT-15 colon; 10 µM unless noted 26% | HT29 colon; 10 µM unless noted 27.9% | SNB-75 CNS; 10 µM unless noted 36.8% | SNB-19 CNS; 10 µM unless noted 22.3% | U251 CNS; 10 µM unless noted 10.4% | PC-3 prostate; 10 µM unless noted 29.7% | SK-MEL-28 melanoma; 10 µM unless noted 23.3% | SK-MEL-2 melanoma; 10 µM unless noted 24.7% | EKVX NSCLC; 10 µM unless noted 23.5% | SN12C renal; 10 µM unless noted 26% | TK-10 renal; 10 µM unless noted 33.5% | ACHN renal 11.8% | A498 renal; 10 µM unless noted 33.9% | CCRF-CEM leukemia; 10 µM unless noted 11.8% | MOLT-4 leukemia; 10 µM unless noted 15.7%
active: SK-MEL-5 melanoma; 10 µM unless noted -38.1% | UACC-62 melanoma; 10 µM unless noted 8.87% | LOX IMVI melanoma; 10 µM unless noted 0.703% | UO-31 renal; 10 µM unless noted 4.88% | CAKI-1 renal 6.98%
